Test results as given in the supplement of paper PMC6555819.

Tested on: PPARg:RXRa 30nM:10nM, anti-RXR (NR concentration 30 nM, RXRa partner concentration 10 nM)
Test: PBM binding z-score (relative to random genomic background probes); higher = stronger binding; sequences stand for … in GC…GCGATTGACAGCGTAGAATGAAGG
Summary of the method: (§1)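 Binding z-scores take random background probes as their reference. They come from custom Agilent 4×180K protein-binding microarrays incubated 1 h with ligand-free nuclear receptor dimers, with antibodies against each partner (one per run) detecting binding. Scanned fluorescence was regression-normalized.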

Sequence | PBM binding z-score
ACTCGGAGGACAAGGGTCAGAGCTACGCCAGTGA | 2.75
AGAATTAGGTTATACGTAGATCAGGGAAGAAAGT | 1.74
ATATGTAGGTTATCGGTTCATTCAGTTTGCGCAT | 2.65
TCTGCTAGGTCAGTTGGTAAGCTAACGAGCTGCC | 1.04
ACTAGCAGGCCAAGGGTCACTCAGGATTAGTCCG | 6.72
CCTAGAAGGCCAGGGTCACTCAAGCATTTCGCTT | -0.294
ATCTCTAGGTAAAGTTCAGTGTAAGATCGATAGA | 2.44
CTAACTAGGTCAAGGACAGTGAATCTCCGCACGC | 4.93
ACTATTAGGTGACTTAGGGCAACCGATACGACGC | 0.448
CCTACTGGGCCAAAAAGATCATTGATGCCGATAA | -0.0196
CCAGACAGGTGAAAGGTAACTCGGTCTGGTACGC | 4.56
TCTAGTTGGTCAAAGGTCACACATTCGAAATGCG | 10.8
TCTAGTTGGTCGAAGGTCACACACTCGAAATGCG | 6.89
ATCTCTAGCTAACCAAGTTCAGTGAATGCCGAAC | -0.294
CGTCCAAGGTCAGCAAGTCAGTGAAAGCGACGTG | 0.523
ATCGAAAGGTCGATGTGAGTATAGAGAAAGGGAA | 1.02
TTACCAAGGTGAACGTCGTTGATCCCTCTGTAGA | 0.514
AGAACGAGGGCACGCTGAGTTGATAGCAGAGTAG | 0.0193
CATACAGGGTCAGCTAGGCGAGAGTAGGGACGGC | 0.767
CGTCCATGGTCAATGCTAGGTCAGTGAAAGCATT | -0.327

Sequence | PBM binding z-score
CCGACTGGTGCAGAAAGGTTACCATACCATCCGG | -0.313
ATACGTAGGTTAGCTGGGGTCATTCAGACTAGGC | 0.452
TCTAGTTGGTCACGGTGGTCACACACGACGGGTA | 3.17
ATATGTAGGTTAAGGGTTATTCAGGTTGGTTCGC | 8.91
TCTGCTACGTCAGTTGGTCAGCTAACGAGCTGCC | 1.01
TCATATAGGTAAACAGGGGAAAGTCCGTAAGTTA | 3.92
ACTATTAGTTGAGACGAGGGCAACCGCTAGGTTG | -0.122
TCTCTGAGGACACGAAAGGTCAGAGCTCGACATC | 2.68
CCTAATGGGCCACGAAAGGTCATTGATTCAGTGA | 1.8
TCTAGTTGGTCAAAGGTCACACGCTCGAAATGCG | 12.1
CCTATTGGGCCATCAGGTCATTGATATCAACGTT | 0.897
TGAATGAGGTTAAAGAGCAGGGAACGTGGCGTCG | 4.52
GTTCGGAGGACAAGGTCAGAGCTTTGTCCGTAGA | -0.266
TCATATAGGTAATACAGGTGAAAGCCGGCATCTA | 3.73
GCTTACGGGTCAAAGGTTATTGCATGAATAGAAT | 8.78
TCTAGTAGGTTACCAATGGGGCATTCAGCTTTCT | 3.2
CGAACGATGGCATGAGTTGATAGCAAATGCCGAT | 0.0969
CCGACTGGGGCCGAAAGGTTACCATACCATCCGG | 0.177
CGTCCAAGGTCAAAGGTCAGTTAAGAGATGACGG | 7.4
CCTAGCAGGCCAGGGTCACTCAAGCATTTCGCTT | -0.362

Tested on: PPARg:RXRa 90nM:30nM, anti-RXR (NR concentration 90 nM, RXRa partner concentration 30 nM)
Test: as above
Summary of the method: as §1

Sequence | PBM binding z-score
ACTCGGAGGACAAGGGTCAGAGCTACGCCAGTGA | 4.25
AGAATTAGGTTATACGTAGATCAGGGAAGAAAGT | 2.58
ATATGTAGGTTATCGGTTCATTCAGTTTGCGCAT | 4.65
TCTGCTAGGTCAGTTGGTAAGCTAACGAGCTGCC | 1.18
ACTAGCAGGCCAAGGGTCACTCAGGATTAGTCCG | 8.16
CCTAGAAGGCCAGGGTCACTCAAGCATTTCGCTT | 0.786
ATCTCTAGGTAAAGTTCAGTGTAAGATCGATAGA | 4.28
CTAACTAGGTCAAGGACAGTGAATCTCCGCACGC | 6.92
ACTATTAGGTGACTTAGGGCAACCGATACGACGC | 0.872
CCTACTGGGCCAAAAAGATCATTGATGCCGATAA | 0.372
CCAGACAGGTGAAAGGTAACTCGGTCTGGTACGC | 6.21
TCTAGTTGGTCAAAGGTCACACATTCGAAATGCG | 10.5
TCTAGTTGGTCGAAGGTCACACACTCGAAATGCG | 7.98
ATCTCTAGCTAACCAAGTTCAGTGAATGCCGAAC | -0.0743
CGTCCAAGGTCAGCAAGTCAGTGAAAGCGACGTG | 1.9
ATCGAAAGGTCGATGTGAGTATAGAGAAAGGGAA | 1.33
TTACCAAGGTGAACGTCGTTGATCCCTCTGTAGA | 1.07
AGAACGAGGGCACGCTGAGTTGATAGCAGAGTAG | 0.94
CATACAGGGTCAGCTAGGCGAGAGTAGGGACGGC | 1.75
CGTCCATGGTCAATGCTAGGTCAGTGAAAGCATT | -0.269

Sequence | PBM binding z-score
CCGACTGGTGCAGAAAGGTTACCATACCATCCGG | 0.336
ATACGTAGGTTAGCTGGGGTCATTCAGACTAGGC | 1.55
TCTAGTTGGTCACGGTGGTCACACACGACGGGTA | 2.47
ATATGTAGGTTAAGGGTTATTCAGGTTGGTTCGC | 9.75
TCTGCTACGTCAGTTGGTCAGCTAACGAGCTGCC | 0.437
TCATATAGGTAAACAGGGGAAAGTCCGTAAGTTA | 3.45
ACTATTAGTTGAGACGAGGGCAACCGCTAGGTTG | 0.0431
TCTCTGAGGACACGAAAGGTCAGAGCTCGACATC | 2.75
CCTAATGGGCCACGAAAGGTCATTGATTCAGTGA | 3.4
TCTAGTTGGTCAAAGGTCACACGCTCGAAATGCG | 11.5
CCTATTGGGCCATCAGGTCATTGATATCAACGTT | 1.88
TGAATGAGGTTAAAGAGCAGGGAACGTGGCGTCG | 5.96
GTTCGGAGGACAAGGTCAGAGCTTTGTCCGTAGA | 0.514
TCATATAGGTAATACAGGTGAAAGCCGGCATCTA | 3.35
GCTTACGGGTCAAAGGTTATTGCATGAATAGAAT | 10.8
TCTAGTAGGTTACCAATGGGGCATTCAGCTTTCT | 2.81
CGAACGATGGCATGAGTTGATAGCAAATGCCGAT | -0.044
CCGACTGGGGCCGAAAGGTTACCATACCATCCGG | 1.26
CGTCCAAGGTCAAAGGTCAGTTAAGAGATGACGG | 9.07
CCTAGCAGGCCAGGGTCACTCAAGCATTTCGCTT | 0.635
